# The list is not random: actives were taken first. Their share in the collection is about 19%.
# DT40 TDP1 CPT – qHTS for Inhibitors of human tyrosyl-DNA phosphodiesterase 1 (TDP1): qHTS in cells in presence of CPT; Potency, µM (doses to about 46.2 µM), inactives show at the highest dose activity change, negative = growth inhibition, hits mostly inhibitors; chicken DT40 Tdp1-/-;hTDP1 cells + 20 nM CPT, ATP luminescence, 48 h; hit rate 12% among 420,000; note: potency is the fitted concentration of half-maximal effect; nearly all actives have a fitted effect of over 55% in size
#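 Cell growth measured by CellTiter-Glo luminescence after a minimum 48 h, 37 C compound exposure with 20 nM CPT in Tdp1-knockout DT40 cells stably expressing hTDP1, seeded 400/well; qHTS titration format.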
# TDP1 cell noCPT – qHTS for Inhibitors of human tyrosyl-DNA phosphodiesterase 1 (TDP1): qHTS in cells in absence of CPT. Potency, µM (highest dose often 46.2 µM), without a hit: at the highest dose activity change, negative = growth inhibition, actives largely listed as inhibitors. DT40 Tdp1-/- hTDP1 cells, no CPT, ATP luminescence, 48 h. AID 686978, 2013. hit rate 15% among 420,000; note: potency is the fitted concentration of half-maximal effect; nearly all actives have a fitted effect of over 55% in size
#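 Chicken DT40 Tdp1-/- cells stably complemented with human TDP1 were seeded at 400 cells/well with DMSO in place of 20 nM camptothecin. After compound pinning, cells grew at least 48 hr at 37 °C; viability read by CellTiter-Glo luminescence.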
# IL-1B inflam inh – qHTS for Inhibitors of Inflammasome Signaling: IL-1-beta AlphaLISA Primary Screen | THP-1 LPS/ATP IL-1B secretion, AlphaLISA, 16 h; stronger effect = lower value | activity change, % at 57.5 µM | hit rate 4.7% among 360,000 | AID 743279, 2014; in the data active = activity change below about -50%; inconclusive = mostly about -30% to -49%
#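 Secreted IL-1B measured by AlphaLISA bead assay after 16 h compound exposure of THP-1 cells; compounds (final up to 57.5 uM) added 1 h before LPS (250 ng/mL) and ATP (1.25 mM) stimulation; lower signal means less secretion.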
# HT1080NT lethal – qHTS for induction of synthetic lethality in tumor cells producing 2HG: qHTS for the HT-1080-NT fibrosarcoma cell line; HT-1080-NT fibrosarcoma viability, CellTiter-Glo ATP luminescence, 48 h; Potency, µM (highest dose often 46.1 µM), for inactives: at the highest dose activity, negative = less viability, actives largely listed as cytotoxic; hit rate 1.6% among 360,000;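 note: NT is the 2HG producing partner of a matched IDH1 knockdown line; potency is the fitted concentration of half-maximal effect; 0% = DMSO-treated cells and -100% = media-only wells without cells; nearly all actives have a fitted effect of over 55% in size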
#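 Toxicity toward the 2HG-producing NT line was scored as %Activity, normalised to DMSO and no-cell wells, from CellTiter-Glo luminescence after 48 hours' treatment.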
# HT1080 IDH1KD tx – qHTS for induction of synthetic lethality in tumor cells producing 2HG: qHTS for the HT-1080-IDH1KD cell line; HT-1080 IDH1 knockdown viability, ATP luminescence, 48 h; Potency, µM (titrated, usually from 46.1 µM), for the others: at the top dose activity, negative = toxicity, usual class: cytotoxic; hit rate 2% among 360,000;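 note: potency is the fitted concentration of half-maximal effect; 0% = DMSO wells and -100% = cell-free medium wells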
#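 HT-1080-IDH1KD cells (IDH1 knocked down), 750/well in RPMI with 5% FBS, treated with compound 48 h at 37 degrees C. Viability by CellTiter-Glo luminescence, normalised to DMSO and no-cell wells; concentration-response curves classed.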
# The depositor's hits bear a star; ? = inconclusive; / = no result shown; ! = not active in a repeat; [ ] = dose if it differs, or a comment. Unless noted, calls come from the whole dose curve; as a rule, active = well fitted curve in the direction sought with a large enough effect; inconclusive = small, poorly fitted or top-dose-only effect, or another doubt; inactive = no such curve, though single readings can be large; an effect the other way counts as inactive or inconclusive. Unless noted, % is set by controls: 0 for no effect and ±100 for the full control effect.
SMILES,DT40 TDP1 CPT,TDP1 cell noCPT,IL-1B inflam inh,HT1080NT lethal,HT1080 IDH1KD tx
Cc1nc2ncnn2c(C)c1CCC(=O)NCc1cccc(Cl)c1,15%,-3%,/,/,/
C/C(=N\NC(=S)NC(C)C)c1ccc(Cl)c([N+](=O)[O-])c1,18µM*,18µM*,-92*,7%,8%
O=c1[nH]c(=S)[nH]c2n[nH]nc12,12%,4%,/,/,/
O=C(NCCCn1ccnc1)/C(=C/c1ccco1)NC(=O)c1ccco1,-2%,1%,23,?,12%
COc1cccc2c1C(=O)c1c(O)c3c(c(O)c1C2=O)C[C@](O)(C(C)=O)C[C@H]3O[C@@H]1C[C@@H](N)[C@@H](O)[C@@H](C)O1,0.1µM*,0.092µM*,?,0.65µM*,0.41µM*
CCOc1ccc(N=c2cc(-c3ccc(OC)cc3)oc3ccccc23)cc1,26µM*,26µM*,-14,-22%,?
O=C(Nc1cccc(S(=O)(=O)N2CCCC2)c1)[C@@H]1O[C@H](CO)[C@H](O)[C@H](O)[C@H]1O,-11%,?,11,26%,13%
CCOc1ccc(Cl)cc1-c1cc(C(=O)Nc2cc(OC)ccc2OC)[nH]n1,?,23µM*,9,?,7%
COc1ccc(/C=C2\SC(N3CCCCC3)=NC2=O)cc1OC,-17%,21µM*,-28,-6%,-5%
COc1ccccc1N(CC(O)CN1C(C)CCCC1C)S(=O)(=O)c1ccccc1 (centres undefined),3%,-18%,-3,24%,18%
O=C(Nc1ccccc1)c1nc[nH]c1C(=O)NCCCCCCNC(=O)c1[nH]cnc1C(=O)Nc1ccccc1,7.3µM*,8.2µM*,-7,19%,12%
CCCC[C@@H]1Cc2[nH][nH]c(=O)c2[C@H](c2cccc3ccccc23)O1,5%,-24%,-13,?,26µM*
Nc1nonc1C(=O)NCCNCc1cc(Br)ccc1OCc1ccc(F)cc1,10µM*,10µM*,-65*,-8%,-22%
CCN(CCO)CCCC(C)Nc1ccnc2cc(Cl)ccc12 (centres undefined),2.6µM*,4.1µM*!,/,/,/
Cc1ccc(-n2[nH]c(C)c(/C=N/c3cccc(C)n3)c2=O)cc1,?,-14%,26,?,-28%
Cc1ccc(S(=O)(=O)n2nc(C)c(Br)c2C)c(C)c1C,?,21µM*,43,-4%,-5%
COC(=O)[C@@]12C[C@@H](CC(=O)NCc3ccc(OC)c(OC)c3)C(=O)N(Cc3cccc4ccccc34)C1=CCC(C)(C)C2,?,?,-22,?,-28%
Cc1ccc(Nc2ncnc3c2cnn3-c2ccc(C)cc2)cc1,-18%,?,/,/,/
CCOc1cc(/C=C2\N=C(SC(C)C(N)=O)N(c3ccc(OC(F)F)cc3)C2=O)ccc1O (centres undefined),?,10µM*,-12,?,?
Cc1ccc(C(=O)Nc2nnc(SCc3cc(=O)c4c(C)ccc(C)c4[nH]3)s2)cc1,18µM*,10µM*,/,/,/
CCOC(=O)c1ccc(N2CCN(c3cccc(OC)c3)CC2)c(NC(=O)Nc2ccc(OCC)cc2)c1,?,-23%,/,/,/
CN(CC(=O)Nc1ccc(Cl)c(C(F)(F)F)c1)C(=O)CC1Sc2ccccc2NC1=O (centres undefined),13µM*,13µM*,?,-1%,-12%
C#CCN1C=CC(=O)[C@@H](OC(=O)Nc2ccccc2Br)[C@H]1c1ccccc1Br,23µM*,?,-17,6%,3%
COc1ccc(C(=O)Nc2ccccc2C(=O)OCc2cc(=O)n3nc(C4CC4)sc3n2)cc1,8%,-3%,/,/,/

# Screening results from PubChem BioAssay.
